These results are taken from PubChem BioAssay (NCATS).

Assay [1] concerns the target Calcium and integrin-binding protein 1 (Homo sapiens) (UniProt Q99828). Briefly: Validation qHTS for Identification of Calcium Integrin Binding protein 1 (CIB1) Competitor (AID 1508618). Further: on the % scale 0 is the no-effect control and ±100 the full control effect. An outline of the steps:
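CIB1-GST (1 uM final) incubated 15 min at room temperature with compounds (up to 114 uM), then FITC-labelled alphaIIb peptide (100 nM) added. FP read (Ex 480/Em 540) after 15 min, pH 7.4 buffer containing 5 mM CaCl2.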

Assay [2] has the same target. The assay can be described thus: Primary qHTS for Identification of Calcium Integrin Binding Protein 1 (CIB1) Competitor (AID 1508620). Further: potency means the concentration at half of the fitted maximal effect. An outline of the steps: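 Fluorescence polarization competition: GST-tagged CIB1 (1 uM final) preincubated with compound 15 min at room temperature, then FITC-labelled alphaIIb peptide (100 nM final) added. After 15 min at room temperature, polarization read at Ex 480/Em 540.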
(Quantitative high-throughput screening tests each substance at several concentrations.)

A short description of assay [3]: Primary qHTS for small molecule stabilizers of the endoplasmic reticulum resident proteome: Secreted ER Calcium Modulated Protein (SERCaMP) assay (AID 1508630). Further: on the % scale 0 is the no-effect control and ±100 the full control effect. An outline of the steps: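 The SH-SY5Y reporter protocol was run at 3 concentrations up to 38.3 uM (primary) or 11 concentrations (follow-up): 16 h compound, 100 nM thapsigargin for 4 h, then extracellular luciferase luminescence.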

For the next assay, the target named is Papain (Carica papaya) (UniProt P00784). Briefly: Primary qHTS assay for inhibitors of the protease papain (AID 1645873).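 Further: papain turnover of Z-FR-AMC read as the AMC fluorescence gain over 10 min.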 Further: potency means the concentration at half of the fitted maximal effect.
The nature of assay [4]: Primary qHTS for inhibitors of nuclear receptor binding SET domain protein 2 (NSD2) in an isogenic RCH-ACV NSD2 p.E1099K mutant (9B) (AID 1645876). Further: nearly all actives have a fitted effect of over 70% in size. Further: potency means the concentration at half of the fitted maximal effect.
Assay [5] is described as follows: Primary qHTS for inhibitors of nuclear receptor binding SET domain protein 2 (NSD2) in an RCH-ACV wild type WT cells (2C) (AID 1645877). Further: nearly all actives have a fitted effect of over 70% in size. Further: potency means the concentration at half of the fitted maximal effect.
The nature of assay [6]: Counterscreen qHTS for small molecule stabilizers of the endoplasmic reticulum resident proteome: GLuc-NoTag assay (AID 1508627). Further: potency means the concentration at half of the fitted maximal effect. A digest of the protocol:
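Counterscreen line: SH-SY5Y-GLuc-NoTag. Seed, 5 h; compound, 19 h; thapsigargin 100 nM, 4 h; 37C/5% CO2. Readout: secreted GLuc luminescence, coelenterazine 0.07x final, no lysis.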
For orientation: Counterscreens check selectivity or assay interference.

Assay [7] in a line: Confirmatory qHTS for small molecule stabilizers of the endoplasmic reticulum resident proteome: Secreted ER Calcium Modulated Protein (SERCaMP) assay (AID 1508628). Further: nearly all actives have a fitted effect of over 40% in size. Further: potency means the concentration at half of the fitted maximal effect. A digest of the protocol:
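Reporter secretion upon ER calcium depletion (100 nM thapsigargin, 4 h, 37C) is measured as medium luminescence with coelenterazine, after 16 h compound pretreatment of SH-SY5Y-GLuc-SERCaMP cells; primary at three concentrations up to 38.3 uM, follow-up at 11 (up to 76.6 uM).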

Assay [8] is described as follows: A High-Content qHTS Against Drug Library for the Identification of Small Molecules that Inhibit DYT1 Early Onset Primary Dystonia-Associated Cell Pathology (AID 1645839; calls by dose curve; further: potency means the concentration at half of the fitted maximal effect). A digest of the protocol: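 Cells were seeded and left for 24 h, then dosed with compound alongside tetracycline induction of mutant EGFP-TorsinA. They were incubated for 48 h, fixed in 4% paraformaldehyde, permeabilized and imaged for mislocalization (%pathology) and cell count.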

Assay [9] concerns the target Cytochrome P450 2D6 (Homo sapiens) (UniProt P10635). Briefly: Cytochrome P450 family 2 subfamily D member 6 (CYP2D6) small molecule antagonists: luciferase biochemical (cell-free) qHTS assay (AID 1645840; active means well fitted curve in the direction sought with a large enough effect in the repeat runs; an effect the other way counts as inactive or inconclusive; further: nearly all actives have a fitted effect of over 55% in size; further: potency means the concentration at half of the fitted maximal effect). An outline of the steps: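 P450-Glo CYP2D6 system: proluciferin substrate converted by enzyme to luciferin, read by luminescence proportional to activity. Enzyme-substrate mix with compound 10 min at room temperature, then NADPH regeneration 1 h before detection reagent.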

In assay [10] the target is Cytochrome P450 2C9 (Homo sapiens) (UniProt P11712). The assay can be described thus: Cytochrome P450 family 2 subfamily C member 9 (CYP2C9) small molecule antagonists: luciferase biochemical (cell-free) qHTS assay (AID 1645842; active means well fitted curve in the direction sought with a large enough effect in the repeat runs; an effect the other way counts as inactive or inconclusive; further: nearly all actives have a fitted effect of over 55% in size; further: potency means the concentration at half of the fitted maximal effect). An outline of the steps: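 P450-Glo CYP2C9 system: proluciferin substrate with enzyme in mix containing 0.4% BSA, 10 min at room temperature, then NADPH regeneration solution added and incubated 1 h at 37C. Detection reagent stopped reaction; luminescence read after 20 min as RLU.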

Assay [11] deals with N-terminal Xaa-Pro-Lys N-methyltransferase 1 (Homo sapiens) (UniProt Q9BV86). Briefly: Confirmatory qHTS for Inhibitors of N-terminal methyltransferase 1 (NTMT1): MTaseGlo Assay (AID 1645874).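 Further: luminescence from SAH made as NTMT1 methylates SPKRIA peptide using SAM; series mostly up to about 100 µM; 0% = DMSO control and -100% = no-enzyme control; nearly all actives have a fitted effect of over 65% in size.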 A digest of the protocol:
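MTase-Glo luminescence measured SAH formed by 125 nM NTMT1 from 100 uM SAM and 1 uM SPKRIA peptide over 30 min at room temperature, following 15 min compound preincubation. Percent inhibition against no-enzyme and DMSO controls gave 4-parameter Hill fits.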

The nature of assay [12]: Cell Viability qHTS for small molecule stabilizers of the endoplasmic reticulum resident proteome (AID 1508629).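 Further: human SH-SY5Y neuroblastoma cells carrying the GLuc-SERCaMP reporter; compound exposure about 46 h in total before the viability read; on the % scale 0 is the no-effect control and ±100 the full control effect.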 The settings on record: cell viability counter-screen, 100 nM thapsigargin for final 4 h.

SMILES strings stand for the structures. “And” between values parts separate entries of the source, which are not always exact repeats. Equal values may be shown once. Records with an inconclusive call do not appear. Values without a mark were called inactive. The source made the active and inactive calls. Unless noted, the call rests on the fitted dose curve; in most records, active means well fitted curve in the direction sought with a large enough effect; inconclusive means small, poorly fitted or top-dose-only effect, or another doubt; inactive means no such curve, though single readings can be large; an effect the other way counts as inactive or inconclusive.

Cytochrome P450 2C9 (Homo sapiens), sequence (P11712 whole entry, looked up): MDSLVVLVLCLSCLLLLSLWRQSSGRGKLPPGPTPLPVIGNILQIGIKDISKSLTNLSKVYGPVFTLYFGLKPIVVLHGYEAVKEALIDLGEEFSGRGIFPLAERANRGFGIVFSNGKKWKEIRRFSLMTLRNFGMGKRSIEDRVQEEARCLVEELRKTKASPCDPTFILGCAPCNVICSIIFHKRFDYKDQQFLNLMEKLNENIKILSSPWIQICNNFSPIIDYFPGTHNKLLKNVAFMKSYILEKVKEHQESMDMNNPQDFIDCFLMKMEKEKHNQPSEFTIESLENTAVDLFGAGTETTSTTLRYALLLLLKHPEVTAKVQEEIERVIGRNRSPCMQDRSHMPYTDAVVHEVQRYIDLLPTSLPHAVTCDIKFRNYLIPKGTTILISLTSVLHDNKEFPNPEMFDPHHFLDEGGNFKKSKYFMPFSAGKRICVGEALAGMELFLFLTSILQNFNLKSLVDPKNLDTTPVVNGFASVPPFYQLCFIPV
Cytochrome P450 2D6 (Homo sapiens), sequence (P10635 whole entry, looked up): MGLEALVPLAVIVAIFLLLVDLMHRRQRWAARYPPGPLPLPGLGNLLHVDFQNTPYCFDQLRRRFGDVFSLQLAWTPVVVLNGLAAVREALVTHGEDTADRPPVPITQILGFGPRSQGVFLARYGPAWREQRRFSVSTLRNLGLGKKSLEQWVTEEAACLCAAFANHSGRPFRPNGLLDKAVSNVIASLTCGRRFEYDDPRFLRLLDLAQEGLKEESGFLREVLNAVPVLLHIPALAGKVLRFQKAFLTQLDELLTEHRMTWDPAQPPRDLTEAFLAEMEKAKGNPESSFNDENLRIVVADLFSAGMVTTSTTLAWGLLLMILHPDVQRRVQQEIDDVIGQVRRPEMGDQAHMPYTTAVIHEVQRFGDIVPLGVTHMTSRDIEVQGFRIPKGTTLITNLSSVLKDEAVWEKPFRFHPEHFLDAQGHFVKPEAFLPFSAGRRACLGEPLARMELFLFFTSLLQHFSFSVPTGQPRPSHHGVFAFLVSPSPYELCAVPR
Calcium and integrin-binding protein 1 (Homo sapiens), sequence (Q99828 whole entry, looked up): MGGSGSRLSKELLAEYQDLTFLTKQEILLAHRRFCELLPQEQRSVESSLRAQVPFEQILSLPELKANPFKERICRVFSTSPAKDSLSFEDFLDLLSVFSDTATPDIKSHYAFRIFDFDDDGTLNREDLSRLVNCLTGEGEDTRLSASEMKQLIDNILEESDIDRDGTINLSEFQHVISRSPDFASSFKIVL
Papain (Carica papaya), sequence (P00784 whole entry, looked up, the tested form may be a part): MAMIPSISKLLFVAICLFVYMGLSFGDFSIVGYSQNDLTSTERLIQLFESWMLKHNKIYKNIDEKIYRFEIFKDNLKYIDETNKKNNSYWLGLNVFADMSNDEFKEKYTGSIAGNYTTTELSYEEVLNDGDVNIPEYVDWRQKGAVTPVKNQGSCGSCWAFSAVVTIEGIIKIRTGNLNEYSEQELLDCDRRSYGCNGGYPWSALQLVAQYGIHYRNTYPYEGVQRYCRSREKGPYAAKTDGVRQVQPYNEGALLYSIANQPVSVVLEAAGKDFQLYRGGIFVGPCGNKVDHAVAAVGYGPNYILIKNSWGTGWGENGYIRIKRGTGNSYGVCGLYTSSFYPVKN
N-terminal Xaa-Pro-Lys N-methyltransferase 1 (Homo sapiens), sequence (Q9BV86 whole entry, looked up): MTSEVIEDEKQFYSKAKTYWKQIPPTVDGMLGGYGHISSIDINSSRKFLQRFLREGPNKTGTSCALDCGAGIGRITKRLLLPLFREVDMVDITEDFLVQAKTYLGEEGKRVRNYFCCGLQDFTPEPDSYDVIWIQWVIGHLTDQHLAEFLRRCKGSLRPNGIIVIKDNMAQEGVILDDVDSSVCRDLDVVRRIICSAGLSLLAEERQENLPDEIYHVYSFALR

As to `COc1ccccc1N1CCN(CCN(C(=O)C2CCCCC2)c2ccccn2)CC1`, in assay [1], the result was inactive. The Potency entry (in assay [2]; in assay [3]; with Papain (Carica papaya); in assay [4]; in [5]) was “inactive” in each case.
In the case of `Cc1cc(Cl)ccc1OCCCC(=O)NO`, the outcome in [1] was inactive. Also, the Potency entry (in assay [2]; in assay [3]; in the assay with Papain (Carica papaya)) was “inactive” each time. In addition, the Potency in [4] was 1.48 µM (active); in [5], 1.66 µM (active).
`CN(C)C(=O)[C@H](O)[C@H](Cc1ccccc1)NC(=O)c1cc2cc(Cl)ccc2[nH]1`: the result in assay [1] was inactive. Also, the Potency entry (in [2]; in [3]; with Papain (Carica papaya)) was “inactive” each time.
Turning to `Cc1cccc(C#Cc2ccccc2)n1`, the result in assay [1] was inactive. In addition, the Potency result in [2] and in [3] was “inactive” in each case.
As for `CC(C)[N+]1(C)[C@@H]2CC[C@H]1CC(OC(=O)C(CO)c1ccccc1)C2` (some centres undefined), in assay [2], the Potency entry is “inactive”.
As to `O=c1c(O)c(-c2cc(O)c(O)c(O)c2)oc2cc(O)cc(O)c12`, in [1], the result was inactive. Further, the Potency result in [2] and in assay [3] was “inactive” throughout. Also, the Potency in assay [4] was 18.6 µM (active).
For the molecule `O=C(O)c1cccc(-c2noc(-c3ccccc3F)n2)c1`, the Potency result in assay [2], in [6], in assay [7], in [8], in [11] and in assay [4] was “inactive” throughout. The Potency entry in assay [5] was “inactive”. Moreover, the Potency in assay [9] and in assay [10] was 1.55 µM (active) in each case.
On to `CN1CCC(=C2c3ccccc3CCc3sccc32)CC1`, for which the Potency entry in assay [2], in [6] and in assay [10] was “inactive” each time. For the same molecule, the Potency in assay [7] is 25.1 µM (active); in [9], 1.1 µM (active); in assay [5], 23.5 µM (active).
`Cc1c(OCC(F)(F)F)ccnc1CS(=O)c1nc2ccccc2[nH]1` (centres undefined): the outcome in [1] was inactive. Besides, the Potency result in [2], in [3] and in assay [8] was “inactive” in each case. Also, the Potency was 389 nM (active) and 1.07 µM (active) in [9]; 15.5 µM (active) and 13.5 µM (active) in assay [10].
On to `O=C(CS(=O)Cc1ccco1)NCC=CCOc1cc(CN2CCCCC2)ccn1` (centres undefined), for which the Potency entry in assay [2] was “inactive”.
Take `CCOC(=O)C(C)Oc1cccc2c(=O)n(CC(=O)Nc3ccc4c(c3)OCCO4)ccc12` (centres undefined): the outcome in [1] was inactive. Besides, the Potency result (in assay [2]; in assay [3]; with Papain (Carica papaya); in [4]; in assay [5]) was “inactive” in each case.
Consider `Nc1nc(N)c(N=O)c(OCC2CCCCC2)n1`, for which the outcome in assay [1] was inactive. The Potency result in assay [2], in assay [9] and in [10] was “inactive” in each case. For the same molecule, the Potency in assay [4] is 7.31 µM (active) and 4.68 µM (active); in assay [5], 6.51 µM (active).
Take `O=C(O)c1cc(=O)c2c(OCC(O)COc3cccc4oc(C(=O)O)cc(=O)c34)cccc2o1`: the Potency entry in assay [2], in assay [6], in assay [7], in assay [3], in assay [8] and in [9] was “inactive” in each case. Moreover, the Potency entry in [10], in assay [4] and in [5] was “inactive” in each case. In addition, the max response in [12] is 17.9%.
Turning to `COc1cc2c(cc1OC)C1CC(=O)C(CC(C)C)CN1CC2` (centres undefined), the outcome in assay [1] was inactive. The Potency result in assay [2], in assay [3], in assay [4] and in assay [5] was “inactive” each time.
Take `CC1(C)NC(=O)N(c2ccc([N+](=O)[O-])c(C(F)(F)F)c2)C1=O`: the result in assay [1] was inactive. Besides, the Potency result (in [2]; in assay [3]; in [8]; in assay [9]; in the assay with Papain (Carica papaya); in assay [4]) was “inactive” in each case. The Potency result in [5] is “inactive”. Moreover, the Potency in assay [10] was 7.76 µM (active) and 6.01 µM (active).
Turning to `O=C(O)c1cccnc1Nc1cccc(C(F)(F)F)c1`, in [1], the result was inactive. The Potency entry in [2], in assay [3], in assay [8], in assay [9] and in assay [5] was “inactive” throughout.
Take `C[C@@H](N)C1CCC(C(=O)Nc2ccncc2)CC1` (some centres undefined): the result in assay [1] was inactive. Besides, the Potency result (in assay [2]; in [3]; with Papain (Carica papaya); in [4]; in assay [5]) was “inactive” in each case.
For `NCCCCNCCCN`, the result in [1] was inactive. Also, the Potency result (in [2]; in assay [3]; with Papain (Carica papaya)) was “inactive” throughout. Also, in assay [5], the Potency is 6.61 µM (active).
Take `CN(C)CCCC1(c2ccc(F)cc2)OCc2cc(C#N)ccc21` (centres undefined): the result in [1] was inactive. The Potency result (in assay [2]; in assay [3]; in the assay with Papain (Carica papaya)) was “inactive” in each case.
Consider `CNC[C@H](O)c1ccc(O)c(O)c1`, for which the outcome in [1] was inactive. Further, the Potency entry (in assay [2]; in assay [3]; in assay [8]; in assay [10]; with Papain (Carica papaya); in assay [4]) was “inactive” throughout. In addition, the Potency entry in assay [5] is “inactive”.
Take `O=C(CCc1ccc(O)cc1)c1c(O)cc(O)cc1O`: the result in [1] was inactive. In addition, the Potency entry (in [2]; in [3]; in the assay with Papain (Carica papaya); in assay [4]) was “inactive” each time.
With `CCN(CC)C(=S)SSC(=S)N(CC)CC`, the outcome in assay [1] was inactive. The Potency in [2] is 44.7 µM (active); in assay [6], 28.2 µM (active); in assay [8], 10 µM (active); in assay [10], 7.7 µM (active) and 7.76 µM (active); in [4], 351 nM (active) and 2.66 µM (active) and 2.63 µM (active); in assay [5], 394 nM (active) and 4.22 µM (active) and 2.95 µM (active). Further, the Potency entry (in [7]; in assay [3]; in [9]; in the assay with Papain (Carica papaya)) was “inactive” each time.
On to `CC1(C)C(=O)N(CCN2CCC(C(=O)c3ccc(F)cc3)CC2)c2ccccc21`, for which the result in [1] was inactive. The Potency entry (in assay [2]; with Papain (Carica papaya)) was “inactive” throughout.
On to `O=Nc1c(-c2c(O)[nH]c3cc(Br)ccc23)[nH]c2ccccc12`, for which the result in assay [1] was inactive. Besides, the Potency entry (in assay [2]; with Papain (Carica papaya)) was “inactive” throughout. The Potency was 21.3 µM (active) in assay [9], 1.32 µM (active) in assay [4] and 1.32 µM (active) in assay [5].
Take `NC(=NCc1ccccc1)NC(=O)c1nc(Cl)c(N)nc1N`: the result in [1] was inactive. Further, the Potency entry in [2], in [3] and in assay [10] was “inactive” throughout. The Potency in assay [9] is 5.35 µM (active); with Papain (Carica papaya) it was 31.6 µM (active); in assay [4], 13.2 µM (active); in assay [5], 13.2 µM (active).
